Reference: PubChem BioAssay
Active and inactive are the calls of the source. Unless noted, the rule behind the calls is not given here.

Legend:
[1] = anti-His antibody binders, primary screen, artefact control for SMM control protein annotation, biochemical, small-molecule microarray, 635 nm fluorescence (AID 1128); details: anti-His Alexa647 antibody binding, higher = more signal;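 note: score merges feature fluorescence with signal-to-noise for each printed compound spot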
[2] = system: Human papillomavirus type 1a E7 protein (residues 1-88); assay: HPV1a E7 small-molecule binders, primary screen, biochemical, small-molecule microarray, residues 1-88, 635 nm (AID 1129); details: small-molecule microarray binding, fluorescence 635 nm; higher = more signal
[3] = target: Focal adhesion kinase 1 (Homo sapiens) (UniProt Q05397); assay: small-molecule microarray binders of FAK, primary screen, biochemical, 635/667 nm fluorescence, BSA, DTT (AID 1130); details: PTK2 binding, 635 nm fluorescence, higher = more signal;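 note: composite of spot emission at 667 nm and signal to noise over triplicate slides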
[4] = system: Fibrinogen (Alexa647-labelled); assay: fibrinogen binders on compound microarrays, profiling panel, artefact control for SMM control-protein annotation, biochemical, small-molecule microarray, 635/667 nm fluorescence (AID 1131); details: fibrinogen-A647 binding fluorescence, higher = more signal;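 note: z-score merges 667 nm fluorescence with per-spot signal-to-noise over triplicate slides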
[5] = target: Follistatin (Homo sapiens) (UniProt P19883); assay: follistatin binders on small-molecule microarrays, primary screen, biochemical, small-molecule microarray, 635/667 nm fluorescence (AID 1132); details: FST binding, 635 nm fluorescence, higher = more signal
[6] = target: Fibroblast growth factor 2 (Homo sapiens) (UniProt P09038); assay: FGF2 binders on small-molecule microarrays, primary screen, biochemical, small-molecule microarray, 635/667 nm fluorescence (AID 1133); details: small-molecule microarray binding, FGF2, fluorescence 635/667; higher = more signal
[7] = mitochondrial membrane potential change in A549 cells, profiling panel, cell-based, JC-1 fluorescence, basal, 24 h, 100 nL (AID 1138); details: higher = more signal;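 note: A549 lung adenocarcinoma cells under basal conditions with no added stimulus; test concentration not given here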
Lefty1 = Lefty1 binders on small-molecule microarrays, primary screen, biochemical, small-molecule microarray, 635/667 nm fluorescence (AID 1139); details: small-molecule microarray binding, fluorescence 635/667; higher = more signal
[8] = system: wheat germ agglutinin (Triticum aestivum), Alexa647-labelled; assay: wheat germ agglutinin binders on compound microarrays, profiling panel, artefact control for SMM control-protein annotation, biochemical, small-molecule microarray, 635/667 nm fluorescence (AID 1140); details: WGA-A647 binding, 635 nm fluorescence, higher = more signal;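 note: score merges 667 nm feature emission with signal to noise over triplicate slides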
[9] = target: Luciferin 4-monooxygenase (Photinus pyralis) (UniProt P08659); assay: firefly luciferase enzyme inhibitors, primary screen, biochemical, luminescence, purified enzyme, 2006 set (AID 1141); details: SteadyGlo luminescence, 30 min, higher = more signal, called active from +8 up or from −8 down;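 note: cell-free assay with purified firefly luciferase at 100 ng per well in PBS; test concentration not given here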
[10] = system: Wnt5a (protein binding on small-molecule microarray); assay: Wnt5a binders on small-molecule microarray, primary screen, biophysical, 635/667 nm fluorescence (AID 1142); details: 635 nm fluorescence, higher = more signal;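 note: fluorescence read at 667 nm with signal to noise per printed feature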
[11] = cell viability in Huh7 cells, primary screen, cytotoxicity control for HCV replication inhibitor project, CellTiter-Glo luminescence, basal, 48 h (AID 1143); details: Huh7 HCV replicon, higher = more signal, called active from +8 up or from −8 down;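 note: Huh7 hepatoma cells carrying a hepatitis C replication reporter with no stimulus; test concentration not given here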
[12] = P. aeruginosa biofilm formation inhibitors, primary screen, PAO1 strain, BacTiter-Glo luminescence, LB-PBS (AID 1144); details: 12 h, higher = more signal
[13] = CREB reporter modulators without forskolin, primary screen, cell-based, PC12, CRE-LacZ reporter, unstimulated (AID 1145); details: no forskolin, luminescence, 4.5 h, higher = more signal, called active from +8 up or from −8 down
[14] = CREB reporter modulators under forskolin, primary screen, cell-based, PC12, CRE-LacZ reporter, forskolin-stimulated (AID 1146); details: luminescence, 4.5 h, higher = more signal, called active from +8 up or from −8 down;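 note: PC12 cells with 6xCRE LacZ reporter stimulated by forskolin 10 µM; beta-galactosidase reporter signal reflecting CREB driven transcription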
[15] = target: Streptavidin (Streptomyces avidinii) (UniProt P22629); assay: streptavidin binders on small-molecule microarray, primary screen, artefact control for SMM compound annotation, biophysical, 635/667 nm fluorescence (AID 1147); details: streptavidin binding, higher = more signal;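 note: signal reflects streptavidin binding to arrayed compounds as a control protein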
[16] = small-molecule binders of probe aInhba, primary screen, biochemical, small-molecule microarray, 635/667 nm fluorescence (AID 1148); details: higher = more signal;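 note: score merges 667nm spot fluorescence with signal-to-noise for antibody binding to printed compounds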
Torsin-1A (Homo sapiens) [17] = target: Torsin-1A (Homo sapiens) (UniProt O14656); assay: torsin A binders from cell lysate, primary screen, small-molecule microarray, wild-type, 635/667 nm (AID 1149); details: COS7 hTOR1A-WT lysate, 635 nm fluorescence, higher = more signal
Torsin-1A (Homo sapiens) [18] = target: Torsin-1A (Homo sapiens) (UniProt O14656); assay: small-molecule binders of mutant TOR1A in lysate, primary screen, cell lysate, small-molecule microarray, COS7 lysate, 635/667 nm fluorescence (AID 1150); details: COS7 hTOR1A mutant lysate, 635 nm fluorescence, higher = more signal;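 note: score pools 667 nm emission and signal to noise measuring lysate protein binding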
[19] = system: Sonic hedgehog protein (Shh); assay: small-molecule binders of Shh protein, primary screen, biochemical, small-molecule microarray, 635/667 nm fluorescence (AID 1151); details: small-molecule microarray binding, 635 nm fluorescence; higher = more signal;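 note: Shh protein binding to compounds spotted on small-molecule microarray slides; score combines spot fluorescence intensity with signal-to-noise across triplicate slides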

Sequence of Follistatin (Homo sapiens) (P19883 whole entry, looked up): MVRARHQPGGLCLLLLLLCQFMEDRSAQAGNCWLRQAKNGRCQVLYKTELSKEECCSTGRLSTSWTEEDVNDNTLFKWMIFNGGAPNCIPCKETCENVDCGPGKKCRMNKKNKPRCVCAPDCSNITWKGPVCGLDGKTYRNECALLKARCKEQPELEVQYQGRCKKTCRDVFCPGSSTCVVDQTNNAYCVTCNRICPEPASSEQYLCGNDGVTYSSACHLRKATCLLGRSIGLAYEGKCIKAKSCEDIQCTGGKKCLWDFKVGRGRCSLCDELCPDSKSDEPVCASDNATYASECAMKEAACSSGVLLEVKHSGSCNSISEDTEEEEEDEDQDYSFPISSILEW
Sequence of Torsin-1A (Homo sapiens) (O14656 whole entry, looked up): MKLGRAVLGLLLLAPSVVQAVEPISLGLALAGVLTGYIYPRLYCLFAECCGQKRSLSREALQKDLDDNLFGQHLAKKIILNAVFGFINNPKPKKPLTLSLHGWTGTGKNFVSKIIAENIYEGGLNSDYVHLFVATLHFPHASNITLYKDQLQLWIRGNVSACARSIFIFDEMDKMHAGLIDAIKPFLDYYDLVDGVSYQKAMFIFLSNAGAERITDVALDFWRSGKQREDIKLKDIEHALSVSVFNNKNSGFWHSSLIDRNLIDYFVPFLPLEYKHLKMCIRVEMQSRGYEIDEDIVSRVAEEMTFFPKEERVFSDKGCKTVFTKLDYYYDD
Sequence of Streptavidin (Streptomyces avidinii) (P22629 whole entry, looked up): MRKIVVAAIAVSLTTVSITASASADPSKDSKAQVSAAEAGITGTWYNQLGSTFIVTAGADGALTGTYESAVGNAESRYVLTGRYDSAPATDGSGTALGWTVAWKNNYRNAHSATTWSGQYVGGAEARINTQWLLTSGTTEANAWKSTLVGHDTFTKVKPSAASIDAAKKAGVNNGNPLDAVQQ
Sequence of Luciferin 4-monooxygenase (Photinus pyralis) (P08659 whole entry, looked up): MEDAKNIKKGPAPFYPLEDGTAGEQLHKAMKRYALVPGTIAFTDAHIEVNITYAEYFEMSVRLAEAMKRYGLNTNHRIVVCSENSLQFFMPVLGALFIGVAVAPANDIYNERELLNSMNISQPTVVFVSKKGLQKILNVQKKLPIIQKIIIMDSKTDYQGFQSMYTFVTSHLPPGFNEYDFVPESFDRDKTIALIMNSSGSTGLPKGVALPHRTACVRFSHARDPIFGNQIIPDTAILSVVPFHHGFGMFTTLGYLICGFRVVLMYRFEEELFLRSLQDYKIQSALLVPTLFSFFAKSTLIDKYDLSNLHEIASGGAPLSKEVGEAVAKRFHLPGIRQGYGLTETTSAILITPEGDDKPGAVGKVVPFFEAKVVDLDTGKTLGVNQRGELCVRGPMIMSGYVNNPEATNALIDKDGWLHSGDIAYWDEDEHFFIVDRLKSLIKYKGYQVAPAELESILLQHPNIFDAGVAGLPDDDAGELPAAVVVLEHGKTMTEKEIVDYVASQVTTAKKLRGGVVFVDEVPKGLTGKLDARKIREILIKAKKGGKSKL
Sequence of Focal adhesion kinase 1 (Homo sapiens) (Q05397 whole entry, looked up): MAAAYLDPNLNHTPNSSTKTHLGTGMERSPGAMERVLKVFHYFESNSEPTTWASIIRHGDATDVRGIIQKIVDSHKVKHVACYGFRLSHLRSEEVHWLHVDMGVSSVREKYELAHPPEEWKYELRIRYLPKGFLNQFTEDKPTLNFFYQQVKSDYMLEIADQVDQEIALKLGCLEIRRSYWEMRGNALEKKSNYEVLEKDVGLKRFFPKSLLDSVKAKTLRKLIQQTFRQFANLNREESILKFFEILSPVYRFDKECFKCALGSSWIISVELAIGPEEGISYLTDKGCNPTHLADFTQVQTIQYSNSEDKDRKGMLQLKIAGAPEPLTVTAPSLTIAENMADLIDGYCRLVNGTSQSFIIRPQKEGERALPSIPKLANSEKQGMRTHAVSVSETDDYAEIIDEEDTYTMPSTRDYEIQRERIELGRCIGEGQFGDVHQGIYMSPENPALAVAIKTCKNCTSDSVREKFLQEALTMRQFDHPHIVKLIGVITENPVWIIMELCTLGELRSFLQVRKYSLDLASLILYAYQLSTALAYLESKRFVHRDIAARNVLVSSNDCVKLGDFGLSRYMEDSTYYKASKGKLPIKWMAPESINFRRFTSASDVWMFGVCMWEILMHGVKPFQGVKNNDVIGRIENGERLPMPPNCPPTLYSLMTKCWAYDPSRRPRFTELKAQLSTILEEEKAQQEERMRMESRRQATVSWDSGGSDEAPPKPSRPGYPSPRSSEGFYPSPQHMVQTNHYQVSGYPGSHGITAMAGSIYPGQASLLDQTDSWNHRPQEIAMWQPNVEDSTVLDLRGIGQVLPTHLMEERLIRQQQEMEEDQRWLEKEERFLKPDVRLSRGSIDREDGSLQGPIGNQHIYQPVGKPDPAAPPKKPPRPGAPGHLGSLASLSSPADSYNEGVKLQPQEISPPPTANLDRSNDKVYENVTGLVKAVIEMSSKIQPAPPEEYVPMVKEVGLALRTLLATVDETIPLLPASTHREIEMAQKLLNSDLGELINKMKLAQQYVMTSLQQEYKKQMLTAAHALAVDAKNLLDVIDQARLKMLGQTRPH
Sequence of Fibroblast growth factor 2 (Homo sapiens) (P09038 whole entry, looked up): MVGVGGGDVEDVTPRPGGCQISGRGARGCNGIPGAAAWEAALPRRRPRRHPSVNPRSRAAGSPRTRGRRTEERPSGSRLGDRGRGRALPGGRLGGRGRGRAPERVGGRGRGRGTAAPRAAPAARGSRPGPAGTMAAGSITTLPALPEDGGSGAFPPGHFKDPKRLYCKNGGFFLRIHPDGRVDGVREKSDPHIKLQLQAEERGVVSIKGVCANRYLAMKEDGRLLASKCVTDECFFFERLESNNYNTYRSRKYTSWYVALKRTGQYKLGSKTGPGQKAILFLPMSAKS

Structure (SMILES) | composite z-score [1] | composite z-score [2] | composite z-score [3] | composite z-score [4] | composite z-score [5] | composite z-score [6] | z-score [7] | composite z-score (Lefty1) | composite z-score [8] | z-score [9] | composite z-score [10] | z-score [11] | z-score [12] | z-score [13] | z-score [14] | composite z-score [15] | composite z-score [16] | composite z-score (Torsin-1A (Homo sapiens) [17]) | composite z-score (Torsin-1A (Homo sapiens) [18]) | composite z-score [19]
Cc1ccc(C(C)CC(O)C2C=CC3C(=O)N(c4ccccc4)C(=O)C3N2Nc2ccc(C#N)cc2)o1 (stereo not given) | 1.21 | 1.24 | 0.175 | 1.03 | 1.24 | 0.37 | 0.289 | 0.0143 | 0.586 | -0.993 (inactive) | 0.303 | -1.18 (inactive) | -0.194 (inactive) | -0.333 (inactive) | -0.306 (inactive) | 1.1 | 0.027 | 0.279 | 0.443 | 0.218
COc1cccc(/C=C(\C#N)C(=O)Nc2c(C)n(C)n(-c3ccccc3)c2=O)c1 | 0.352 | 0.0072 | 0.268 | 0.85 | 0.346 | 0.365 | 0.697 | 0.363 | 0.713 | 0.109 (inactive) | 0.152 | -2.45 (inactive) | -1.47 (inactive) | -0.788 (inactive) | -0.821 (inactive) | 0.841 | -0.206 | 0.217 | 0.285 | 0.241
COc1cc(CO)cc(I)c1O[C@H]1C=C(C(=O)NCCO)C[C@@H](NCC2CCCCC2)[C@@H]1O | 0.72 | 0.283 | 0.211 | 0.0646 | 0.521 | 0.566 | -0.0493 | 0.302 | 0.672 | 0.734 (inactive) | -0.042 | -0.731 (inactive) | -0.893 (inactive) | -0.0534 (inactive) | -0.269 (inactive) | 0.0581 | 0.0422 | -0.549 | -0.262 | -0.397
C[C@]1(C(=O)NCCN2CCOCC2)c2ccccc2C(=O)N(Cc2cc(F)cc(C(F)(F)F)c2)[C@H]1c1ccc(CO)cc1 | 3.12 | 0.917 | 0.746 | 0.91 | 0.89 | -0.0787 | 0.815 | 0.443 | 0.294 | 1.05 (inactive) | -0.187 | -1.39 (inactive) | -1.32 (inactive) | -0.385 (inactive) | -0.909 (inactive) | 0.0519 | 0.027 | 1.82 | 1.84 | 1.86
CC(=O)NCCCC[C@@H]1NC(=O)[C@@H]2C[C@H](C(=O)NCCCCCCN)[C@H](c3cccc(OCCO)c3)N2C1=O | 1.86 | 0.286 | 0.367 | 1.01 | 0.382 | -0.0704 | 0.266 | -0.555 | 1.11 | -0.352 (inactive) | -0.147 | -0.0107 (inactive) | 0.615 (inactive) | -0.13 (inactive) | -0.556 (inactive) | 0.932 | -0.128 | 0.475 | 0.464 | -0.601
